Tests used:
[1] = target: Serine/threonine-protein kinase MARK2 (Homo sapiens) (UniProt Q7KZI7); conditions: at 1 µM
[2] = target: PAS domain-containing serine/threonine-protein kinase (Homo sapiens) (UniProt Q96RG2); conditions: at 0.1 µM
[3] = target: PAS domain-containing serine/threonine-protein kinase (Homo sapiens) (UniProt Q96RG2); conditions: at 1 µM
[4] = target: Phosphorylase b kinase gamma catalytic chain, skeletal muscle/heart isoform (Homo sapiens) (UniProt Q16816); conditions: at 0.1 µM
Chain of Phosphorylase b kinase gamma catalytic chain, skeletal muscle/heart isoform (Homo sapiens) (Q16816 whole entry, looked up, canonical isoform): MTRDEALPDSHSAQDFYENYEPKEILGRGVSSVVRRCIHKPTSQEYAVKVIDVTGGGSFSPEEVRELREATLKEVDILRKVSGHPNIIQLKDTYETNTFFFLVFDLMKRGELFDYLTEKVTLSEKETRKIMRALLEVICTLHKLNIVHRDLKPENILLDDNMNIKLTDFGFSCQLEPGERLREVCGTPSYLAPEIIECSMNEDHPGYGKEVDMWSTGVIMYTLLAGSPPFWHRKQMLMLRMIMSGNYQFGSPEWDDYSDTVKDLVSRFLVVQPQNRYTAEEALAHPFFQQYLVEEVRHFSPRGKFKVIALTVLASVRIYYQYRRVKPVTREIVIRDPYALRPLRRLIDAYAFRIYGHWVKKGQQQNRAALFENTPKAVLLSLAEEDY

[5] = target: Phosphorylase b kinase gamma catalytic chain, skeletal muscle/heart isoform (Homo sapiens) (UniProt Q16816); conditions: at 1 µM
[6] = target: T1, Phosphorylase b kinase gamma catalytic chain, liver/testis isoform (Homo sapiens) (UniProt P15735); conditions: at 0.1 µM
T1 sequence (whole entry): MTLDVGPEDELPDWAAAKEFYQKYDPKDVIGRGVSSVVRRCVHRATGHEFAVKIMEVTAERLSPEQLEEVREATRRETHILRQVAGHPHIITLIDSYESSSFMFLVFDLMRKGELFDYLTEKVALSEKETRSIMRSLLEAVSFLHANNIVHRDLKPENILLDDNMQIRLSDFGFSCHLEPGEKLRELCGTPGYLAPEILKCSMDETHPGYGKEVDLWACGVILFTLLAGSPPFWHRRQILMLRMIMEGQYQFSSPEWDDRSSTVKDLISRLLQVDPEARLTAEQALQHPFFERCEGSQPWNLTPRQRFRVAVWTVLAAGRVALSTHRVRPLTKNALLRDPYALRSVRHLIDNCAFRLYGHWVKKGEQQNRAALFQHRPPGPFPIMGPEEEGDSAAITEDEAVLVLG

[7] = target: T1, Phosphorylase b kinase gamma catalytic chain, liver/testis isoform (Homo sapiens); conditions: at 1 µM
[8] = target: Serine/threonine-protein kinase pim-1 (Homo sapiens) (UniProt P11309); conditions: at 0.1 µM
Chain of Serine/threonine-protein kinase pim-1 (Homo sapiens) (P11309 whole entry, looked up): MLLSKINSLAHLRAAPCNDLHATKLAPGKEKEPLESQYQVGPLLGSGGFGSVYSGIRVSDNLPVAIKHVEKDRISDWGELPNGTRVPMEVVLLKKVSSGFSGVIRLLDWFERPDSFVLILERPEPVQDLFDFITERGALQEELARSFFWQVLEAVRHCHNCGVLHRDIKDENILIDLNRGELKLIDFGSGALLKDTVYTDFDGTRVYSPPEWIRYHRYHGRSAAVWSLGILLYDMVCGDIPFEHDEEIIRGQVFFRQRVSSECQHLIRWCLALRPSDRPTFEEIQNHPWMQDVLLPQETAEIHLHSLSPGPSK

[9] = target: Serine/threonine-protein kinase pim-1 (Homo sapiens) (UniProt P11309); conditions: at 1 µM
[10] = target: Serine/threonine-protein kinase pim-2 (Homo sapiens) (UniProt Q9P1W9); conditions: at 0.1 µM
[11] = target: Serine/threonine-protein kinase pim-2 (Homo sapiens) (UniProt Q9P1W9); conditions: at 1 µM
[12] = target: Serine/threonine-protein kinase pim-3 (Homo sapiens) (UniProt Q86V86); conditions: at 0.1 µM
[13] = target: Serine/threonine-protein kinase pim-3 (Homo sapiens) (UniProt Q86V86); conditions: at 1 µM
[14] = target: T2, MAP kinase-activated protein kinase 5 (Homo sapiens) (UniProt Q8IW41); conditions: at 0.1 µM
T2 sequence (whole entry): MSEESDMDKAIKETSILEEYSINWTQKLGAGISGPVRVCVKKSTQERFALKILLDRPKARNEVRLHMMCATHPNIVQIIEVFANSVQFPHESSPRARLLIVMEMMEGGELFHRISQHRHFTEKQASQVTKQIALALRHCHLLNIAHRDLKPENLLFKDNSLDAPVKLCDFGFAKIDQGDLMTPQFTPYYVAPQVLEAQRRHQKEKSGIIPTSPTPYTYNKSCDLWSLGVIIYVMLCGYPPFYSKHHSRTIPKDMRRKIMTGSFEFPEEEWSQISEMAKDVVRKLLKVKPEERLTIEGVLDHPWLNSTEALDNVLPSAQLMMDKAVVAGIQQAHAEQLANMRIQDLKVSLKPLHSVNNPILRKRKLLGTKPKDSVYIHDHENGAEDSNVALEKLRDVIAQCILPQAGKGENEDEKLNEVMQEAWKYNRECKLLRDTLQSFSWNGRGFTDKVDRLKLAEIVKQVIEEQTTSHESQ

[15] = target: T2, MAP kinase-activated protein kinase 5 (Homo sapiens); conditions: at 1 µM
[16] = target: Serine/threonine-protein kinase SIK1 (Homo sapiens) (UniProt P57059); conditions: at 0.1 µM
Chain of Serine/threonine-protein kinase SIK1 (Homo sapiens) (P57059 whole entry): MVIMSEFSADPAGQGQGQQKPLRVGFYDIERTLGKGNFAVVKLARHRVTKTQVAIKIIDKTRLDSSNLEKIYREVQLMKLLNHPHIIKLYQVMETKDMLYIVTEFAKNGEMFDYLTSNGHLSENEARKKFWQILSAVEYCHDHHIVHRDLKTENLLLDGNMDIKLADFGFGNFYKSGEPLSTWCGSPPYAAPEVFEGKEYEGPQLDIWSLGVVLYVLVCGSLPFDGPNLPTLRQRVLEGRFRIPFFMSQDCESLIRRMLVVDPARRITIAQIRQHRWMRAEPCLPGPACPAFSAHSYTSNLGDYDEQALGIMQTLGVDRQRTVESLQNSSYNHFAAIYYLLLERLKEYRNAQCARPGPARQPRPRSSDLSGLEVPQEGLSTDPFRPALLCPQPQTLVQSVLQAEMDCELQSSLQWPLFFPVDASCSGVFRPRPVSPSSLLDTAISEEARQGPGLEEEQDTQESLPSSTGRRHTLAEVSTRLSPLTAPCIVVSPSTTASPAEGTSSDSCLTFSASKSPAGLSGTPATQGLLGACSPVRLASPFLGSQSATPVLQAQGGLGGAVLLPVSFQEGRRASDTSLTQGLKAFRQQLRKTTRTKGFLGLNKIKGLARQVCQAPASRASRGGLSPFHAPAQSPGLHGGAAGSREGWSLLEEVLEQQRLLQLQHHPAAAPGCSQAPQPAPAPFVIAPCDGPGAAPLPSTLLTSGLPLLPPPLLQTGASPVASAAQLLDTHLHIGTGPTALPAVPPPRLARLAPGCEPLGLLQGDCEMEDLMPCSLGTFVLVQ

[17] = target: Serine/threonine-protein kinase SIK1 (Homo sapiens) (UniProt P57059); conditions: at 1 µM
[18] = target: Serine/threonine-protein kinase SIK2 (Homo sapiens) (UniProt Q9H0K1); conditions: at 0.1 µM
Chain of Serine/threonine-protein kinase SIK2 (Homo sapiens) (Q9H0K1 whole entry, looked up): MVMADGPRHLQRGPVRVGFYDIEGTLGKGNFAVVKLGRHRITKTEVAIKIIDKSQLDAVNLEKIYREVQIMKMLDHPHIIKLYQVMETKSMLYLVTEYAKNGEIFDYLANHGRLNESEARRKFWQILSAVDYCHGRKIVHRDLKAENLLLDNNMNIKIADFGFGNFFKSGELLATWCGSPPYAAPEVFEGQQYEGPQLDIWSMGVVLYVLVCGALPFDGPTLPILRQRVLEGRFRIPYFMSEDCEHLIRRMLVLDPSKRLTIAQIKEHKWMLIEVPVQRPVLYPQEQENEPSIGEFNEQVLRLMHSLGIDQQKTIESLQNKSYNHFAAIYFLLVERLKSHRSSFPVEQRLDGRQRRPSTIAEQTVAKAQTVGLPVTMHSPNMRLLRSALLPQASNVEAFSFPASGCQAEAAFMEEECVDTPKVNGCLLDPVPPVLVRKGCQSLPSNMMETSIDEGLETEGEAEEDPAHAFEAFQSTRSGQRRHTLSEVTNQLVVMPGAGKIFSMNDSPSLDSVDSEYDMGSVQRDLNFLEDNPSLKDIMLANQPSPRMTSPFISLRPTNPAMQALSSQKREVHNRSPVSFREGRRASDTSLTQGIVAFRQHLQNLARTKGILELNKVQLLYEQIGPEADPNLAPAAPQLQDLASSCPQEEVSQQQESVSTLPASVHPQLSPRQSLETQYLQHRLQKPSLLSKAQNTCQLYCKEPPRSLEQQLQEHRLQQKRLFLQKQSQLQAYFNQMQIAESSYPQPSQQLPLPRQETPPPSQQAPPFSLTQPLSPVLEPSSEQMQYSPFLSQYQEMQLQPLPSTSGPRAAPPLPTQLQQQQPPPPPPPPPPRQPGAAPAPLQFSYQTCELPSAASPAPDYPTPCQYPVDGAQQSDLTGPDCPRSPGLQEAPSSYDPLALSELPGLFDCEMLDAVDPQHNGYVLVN

[19] = target: Serine/threonine-protein kinase SIK2 (Homo sapiens) (UniProt Q9H0K1); conditions: at 1 µM
[20] = target: T3, Serine/threonine-protein kinase TBK1 (Homo sapiens) (UniProt Q9UHD2); conditions: at 0.1 µM;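 also: values are the mean TBK1 inhibition, taken from the GSK PKIS screening data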
T3 sequence (whole entry): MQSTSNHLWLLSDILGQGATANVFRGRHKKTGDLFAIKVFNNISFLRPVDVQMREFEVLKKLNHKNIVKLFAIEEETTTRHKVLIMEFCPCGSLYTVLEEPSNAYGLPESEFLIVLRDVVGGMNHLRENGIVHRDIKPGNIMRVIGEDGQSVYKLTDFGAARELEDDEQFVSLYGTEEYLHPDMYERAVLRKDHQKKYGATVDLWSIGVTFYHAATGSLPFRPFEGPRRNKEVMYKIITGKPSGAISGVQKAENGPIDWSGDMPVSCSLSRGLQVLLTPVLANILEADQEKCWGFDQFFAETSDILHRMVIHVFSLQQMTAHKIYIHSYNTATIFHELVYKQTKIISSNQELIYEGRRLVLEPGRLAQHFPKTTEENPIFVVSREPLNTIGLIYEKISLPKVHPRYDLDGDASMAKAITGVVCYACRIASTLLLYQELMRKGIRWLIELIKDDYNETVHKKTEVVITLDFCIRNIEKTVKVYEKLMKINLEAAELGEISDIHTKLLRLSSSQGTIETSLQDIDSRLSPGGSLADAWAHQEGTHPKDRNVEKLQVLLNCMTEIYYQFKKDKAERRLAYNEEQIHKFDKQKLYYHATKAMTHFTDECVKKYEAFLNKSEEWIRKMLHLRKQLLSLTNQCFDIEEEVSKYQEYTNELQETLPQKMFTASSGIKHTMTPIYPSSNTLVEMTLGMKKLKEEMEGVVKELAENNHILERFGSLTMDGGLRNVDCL

Chain of Serine/threonine-protein kinase MARK2 (Homo sapiens) (Q7KZI7 whole entry, the tested form may be a part): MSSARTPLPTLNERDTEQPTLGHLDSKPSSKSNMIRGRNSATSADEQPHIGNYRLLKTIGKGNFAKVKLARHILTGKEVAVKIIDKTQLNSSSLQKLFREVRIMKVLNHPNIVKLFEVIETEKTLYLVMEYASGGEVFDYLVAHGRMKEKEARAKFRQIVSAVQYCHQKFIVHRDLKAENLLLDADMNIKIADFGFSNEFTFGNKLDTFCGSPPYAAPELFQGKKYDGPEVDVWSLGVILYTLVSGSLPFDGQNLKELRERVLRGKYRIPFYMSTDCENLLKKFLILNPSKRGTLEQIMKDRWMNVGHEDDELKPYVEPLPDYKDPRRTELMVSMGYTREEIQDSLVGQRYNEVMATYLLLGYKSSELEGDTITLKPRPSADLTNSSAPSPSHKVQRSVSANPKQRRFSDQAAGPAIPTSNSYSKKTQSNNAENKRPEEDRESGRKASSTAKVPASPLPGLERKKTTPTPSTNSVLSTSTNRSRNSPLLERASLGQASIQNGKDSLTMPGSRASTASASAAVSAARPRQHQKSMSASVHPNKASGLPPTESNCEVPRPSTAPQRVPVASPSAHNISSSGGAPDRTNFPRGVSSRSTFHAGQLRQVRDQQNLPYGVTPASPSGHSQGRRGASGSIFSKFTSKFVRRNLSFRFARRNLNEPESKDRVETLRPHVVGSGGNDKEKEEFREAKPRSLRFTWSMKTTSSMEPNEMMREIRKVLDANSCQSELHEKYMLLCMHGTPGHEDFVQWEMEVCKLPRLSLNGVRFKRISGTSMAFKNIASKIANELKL
Chain of PAS domain-containing serine/threonine-protein kinase (Homo sapiens) (Q96RG2 whole entry, the tested form may be a part, canonical isoform): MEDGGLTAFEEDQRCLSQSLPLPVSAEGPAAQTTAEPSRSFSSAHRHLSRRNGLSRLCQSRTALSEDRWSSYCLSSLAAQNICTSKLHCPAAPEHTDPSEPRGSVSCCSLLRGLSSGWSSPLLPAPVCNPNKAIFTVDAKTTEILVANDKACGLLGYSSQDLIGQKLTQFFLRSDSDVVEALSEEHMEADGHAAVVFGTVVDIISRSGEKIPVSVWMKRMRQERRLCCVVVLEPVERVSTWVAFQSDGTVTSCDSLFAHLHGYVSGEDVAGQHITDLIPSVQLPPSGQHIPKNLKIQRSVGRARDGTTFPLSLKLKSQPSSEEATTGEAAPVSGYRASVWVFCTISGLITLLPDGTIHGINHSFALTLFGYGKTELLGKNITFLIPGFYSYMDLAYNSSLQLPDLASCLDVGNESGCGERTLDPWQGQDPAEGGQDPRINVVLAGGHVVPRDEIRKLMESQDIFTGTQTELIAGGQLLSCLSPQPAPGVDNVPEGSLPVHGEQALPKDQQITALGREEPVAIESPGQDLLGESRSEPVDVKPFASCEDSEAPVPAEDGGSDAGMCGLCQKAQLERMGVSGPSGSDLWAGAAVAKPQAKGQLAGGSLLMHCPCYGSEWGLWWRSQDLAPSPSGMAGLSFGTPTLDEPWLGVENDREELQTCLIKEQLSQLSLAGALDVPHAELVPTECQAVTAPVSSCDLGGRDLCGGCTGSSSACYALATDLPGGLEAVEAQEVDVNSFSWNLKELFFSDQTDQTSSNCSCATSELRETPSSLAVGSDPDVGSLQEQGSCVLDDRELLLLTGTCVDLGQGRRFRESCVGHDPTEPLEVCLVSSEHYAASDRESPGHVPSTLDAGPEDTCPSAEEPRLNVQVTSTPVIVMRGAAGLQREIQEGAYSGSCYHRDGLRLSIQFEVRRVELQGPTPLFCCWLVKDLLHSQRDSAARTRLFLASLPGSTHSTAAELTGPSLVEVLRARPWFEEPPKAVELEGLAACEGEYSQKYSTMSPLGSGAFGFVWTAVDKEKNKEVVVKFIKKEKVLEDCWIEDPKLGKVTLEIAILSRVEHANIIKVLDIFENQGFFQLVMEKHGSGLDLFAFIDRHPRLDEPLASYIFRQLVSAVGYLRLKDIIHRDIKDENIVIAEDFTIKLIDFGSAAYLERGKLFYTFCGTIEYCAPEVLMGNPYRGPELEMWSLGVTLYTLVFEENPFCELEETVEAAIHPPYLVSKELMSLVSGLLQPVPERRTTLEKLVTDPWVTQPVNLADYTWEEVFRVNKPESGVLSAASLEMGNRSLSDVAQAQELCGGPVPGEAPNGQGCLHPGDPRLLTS

SMILES | inhibition [1] | inhibition [2] | inhibition [3] | inhibition [4] | inhibition [5] | inhibition [6] | inhibition [7] | inhibition [8] | inhibition [9] | inhibition [10] | inhibition [11] | inhibition [12] | inhibition [13] | inhibition [14] | inhibition [15] | inhibition [16] | inhibition [17] | inhibition [18] | inhibition [19] | inhibition [20]
Cc1cc(O)cc(C)c1/C=C/c1cncc(C(=O)N(C)C)c1 | 1.77% | 0.83% | -0.85% | 3.09% | 2.61% | 2.55% | 0.54% | 1.21% | 2.17% | 0.03% | 0.34% | -1.55% | -0.09% | 0.59% | -0.52% | 9.45% | 29.4% | 4.34% | 4.27% | 1.36%
c1ccc(Nc2ncc(-c3ccccc3)o2)cc1 | 2.64% | -0.05% | -0.71% | 2.61% | 10.9% | 6.62% | 6.17% | 1.47% | 3.45% | -1.31% | -0.45% | 0.11% | 2.31% | 2.01% | 1.68% | 3.63% | 12.6% | 7.32% | 13.8% | 5.72%
CS(=O)(=O)Nc1cccc(-c2ccc3c(NC(=O)C4CC4)n[nH]c3c2)c1 | 2.88% | 0.72% | -0.4% | 3.02% | 6.04% | 2.36% | -0.09% | 0.69% | 0.43% | 0.5% | 1.38% | -0.62% | -2.53% | 0.1% | -1.16% | -0.72% | 5.25% | -2.65% | 9.32% | -0.1%
CCOc1nccc2c1nc(-c1nonc1N)n2CC | 1.46% | 1.66% | 5.36% | 3.39% | 5.97% | 4.34% | 9.55% | 0.76% | 2.04% | 0.25% | 1.49% | 3.33% | 5.37% | 2.15% | 3.99% | 4.04% | 5.99% | 4.45% | 9.31% | 1.76%
CCCN1CCCC(c2ccc(Nc3nc(Nc4cc(F)ccc4C(N)=O)c4cc[nH]c4n3)c(OC)c2)C1 (stereo not given) | 40% | -0.3% | 8.59% | 51.2% | 77.8% | 26.9% | 67.6% | 11.7% | 50.8% | 0.9% | 7.35% | 4.99% | 40.8% | 5.81% | 33.2% | 6.07% | 10.2% | 2.41% | 11% | 4.22%
NS(=O)(=O)c1ccc(-c2cc3ccncc3cc2OCc2ccccc2)cc1 | -0.56% | -0.27% | 0.09% | 3.43% | 8.39% | 5.17% | 5.11% | 0.14% | 0.86% | -0.34% | -1.33% | -0.2% | 1.38% | 0.82% | 1.86% | 4.35% | 10.3% | 6.46% | 4.1% | 5.88%
Nc1ccc(C#Cc2cncnc2Nc2ccc(OCc3cccc(F)c3)c(Cl)c2)cc1 | 0.46% | 1.09% | 1.56% | 4.22% | 2.49% | 3.68% | 4.32% | 0.21% | 1.21% | 0.43% | 0.51% | -0.08% | 1.14% | 1.7% | 0.75% | 5.15% | 2.18% | -0.99% | 5.08% | 2.5%

Source: ChEMBL document CHEMBL1961873, “Compounds: GSK PKIS; Assays: Nanosyn kinase panel” (2012)
